# According to paper PMC7862700, “An all-to-all approach to the identification of sequence-specific readers for epigenetic DNA modifications on cytosine”:
# Legend:
# Assay in all cases: DAPPL (digital affinity profiling via proximity ligation, sequencing); 10 mM Tris-HCl pH 7.5, 50 mM NaCl, 1 mM DTT, 4% glycerol, room temperature, 30 min; GST-TFs on glutathione beads, 16-mer random dsDNA library, 0.1% formaldehyde crosslink after washing; high values mean tight binding
# FLI1 = target: T1, FLI1 (Homo sapiens, UniProt Q01543 1-452); settings: protein: recombinant; tags: N-terminal GST; dsDNA, one strand shown
# T1 sequence: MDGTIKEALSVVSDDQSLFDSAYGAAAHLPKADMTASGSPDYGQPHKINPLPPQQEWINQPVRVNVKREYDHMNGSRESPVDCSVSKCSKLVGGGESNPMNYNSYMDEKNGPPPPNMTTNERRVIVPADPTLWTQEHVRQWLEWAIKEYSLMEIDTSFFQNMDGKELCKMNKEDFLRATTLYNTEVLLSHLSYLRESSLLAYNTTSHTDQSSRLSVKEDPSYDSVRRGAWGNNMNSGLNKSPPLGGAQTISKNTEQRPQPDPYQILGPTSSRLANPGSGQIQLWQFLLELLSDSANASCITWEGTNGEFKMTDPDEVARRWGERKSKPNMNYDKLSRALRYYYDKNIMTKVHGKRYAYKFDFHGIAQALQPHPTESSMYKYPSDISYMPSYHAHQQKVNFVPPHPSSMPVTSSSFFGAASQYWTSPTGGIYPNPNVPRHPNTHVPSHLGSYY
# How it was run: (§1)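 Human transcription factors carrying a GST fusion were produced in yeast, bound to glutathione beads, tagged with DNA barcodes and pooled together with a tag-only sample. Each pool was held with 200 nmole of a random double-stranded 16-mer DNA library in Tris/NaCl/DTT/glycerol buffer for 30 min at room temperature, then washed, crosslinked in 0.1% formaldehyde, proximity-ligated with BsaI/T4 ligase (1 h, 37 °C), PCR-amplified and sequenced on an Illumina NextSeq500. Binding signal is the read frequency of each hexamer for a given factor divided by its frequency in the tag-only sample.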
# ELK1 = target: T2, ELK1 (Homo sapiens, UniProt P19419 1-428); settings: protein: recombinant; tags: N-terminal GST; dsDNA, one strand shown
# T2 sequence: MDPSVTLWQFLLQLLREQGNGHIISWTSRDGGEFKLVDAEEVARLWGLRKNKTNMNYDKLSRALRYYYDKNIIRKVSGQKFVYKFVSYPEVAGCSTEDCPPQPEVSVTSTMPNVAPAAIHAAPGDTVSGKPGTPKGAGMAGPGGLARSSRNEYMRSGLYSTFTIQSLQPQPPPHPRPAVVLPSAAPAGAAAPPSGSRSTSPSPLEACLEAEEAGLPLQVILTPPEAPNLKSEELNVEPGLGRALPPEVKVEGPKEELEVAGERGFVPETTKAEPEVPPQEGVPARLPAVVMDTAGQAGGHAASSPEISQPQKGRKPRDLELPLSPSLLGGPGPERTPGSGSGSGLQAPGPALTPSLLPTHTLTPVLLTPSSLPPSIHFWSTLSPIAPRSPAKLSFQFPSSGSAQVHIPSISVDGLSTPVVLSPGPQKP
# How it was run: as §1
# GABPA = target: T3, GABPA (Homo sapiens, UniProt Q06546 1-454); settings: protein: recombinant; tags: N-terminal GST; dsDNA, one strand shown
# T3 sequence: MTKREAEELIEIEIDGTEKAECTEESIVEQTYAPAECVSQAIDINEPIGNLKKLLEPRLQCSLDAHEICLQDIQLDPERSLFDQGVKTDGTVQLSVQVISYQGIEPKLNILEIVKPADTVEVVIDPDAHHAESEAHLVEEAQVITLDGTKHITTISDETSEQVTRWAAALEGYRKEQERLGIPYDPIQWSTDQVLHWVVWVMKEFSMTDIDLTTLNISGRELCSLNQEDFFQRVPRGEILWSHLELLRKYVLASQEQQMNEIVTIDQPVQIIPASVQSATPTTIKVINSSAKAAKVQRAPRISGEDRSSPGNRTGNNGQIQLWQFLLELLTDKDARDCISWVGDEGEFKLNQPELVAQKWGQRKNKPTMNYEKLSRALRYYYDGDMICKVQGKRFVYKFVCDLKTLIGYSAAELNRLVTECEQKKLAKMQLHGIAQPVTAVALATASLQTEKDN
# How it was run: as §1
# ERG = target: T4, ERG (Homo sapiens, UniProt P11308 1-479); settings: protein: recombinant; tags: N-terminal GST; dsDNA, one strand shown
# T4 sequence: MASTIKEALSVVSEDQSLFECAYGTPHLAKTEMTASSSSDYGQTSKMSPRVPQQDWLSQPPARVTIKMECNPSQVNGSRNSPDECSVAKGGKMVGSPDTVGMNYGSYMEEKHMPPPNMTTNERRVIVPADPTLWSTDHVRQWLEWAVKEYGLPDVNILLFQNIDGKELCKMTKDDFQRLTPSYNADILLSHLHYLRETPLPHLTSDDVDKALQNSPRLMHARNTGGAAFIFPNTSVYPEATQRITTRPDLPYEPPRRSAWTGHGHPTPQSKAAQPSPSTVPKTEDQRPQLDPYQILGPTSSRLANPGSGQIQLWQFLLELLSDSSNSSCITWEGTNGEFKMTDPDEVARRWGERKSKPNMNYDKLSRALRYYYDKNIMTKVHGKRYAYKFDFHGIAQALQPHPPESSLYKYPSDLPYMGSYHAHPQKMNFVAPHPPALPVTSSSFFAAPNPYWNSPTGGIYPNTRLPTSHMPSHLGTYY
# How it was run: as §1
# ELF1 = ELF1 (Homo sapiens, UniProt P32519 1-619); settings: protein: recombinant; tags: N-terminal GST; dsDNA, one strand shown
# How it was run: as §1
# EHF = target: T5, EHF (Homo sapiens, UniProt Q9NZC4 1-300); settings: protein: recombinant; tags: N-terminal GST; dsDNA, one strand shown
# T5 sequence: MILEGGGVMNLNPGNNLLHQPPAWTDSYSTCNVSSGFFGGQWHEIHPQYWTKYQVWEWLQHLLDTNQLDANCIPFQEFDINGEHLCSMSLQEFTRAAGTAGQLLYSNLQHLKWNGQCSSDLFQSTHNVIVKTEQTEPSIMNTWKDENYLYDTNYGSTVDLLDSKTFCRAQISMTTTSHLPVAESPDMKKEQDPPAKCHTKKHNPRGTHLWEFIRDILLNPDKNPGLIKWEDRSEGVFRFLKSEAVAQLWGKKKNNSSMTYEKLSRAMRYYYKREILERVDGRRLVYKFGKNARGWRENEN
# How it was run: as §1
# SPI1 = SPI1 (Homo sapiens, UniProt P17947 1-270); settings: protein: recombinant; tags: N-terminal GST; dsDNA, one strand shown
# How it was run: as §1
# SPIB = SPIB (Homo sapiens, UniProt Q01892 1-262); settings: protein: recombinant; tags: N-terminal GST; dsDNA, one strand shown
# How it was run: as §1
# ELK3 = target: T6, ELK3 (Homo sapiens, UniProt P41970 1-407); settings: protein: recombinant; tags: N-terminal GST; dsDNA, one strand shown
# T6 sequence: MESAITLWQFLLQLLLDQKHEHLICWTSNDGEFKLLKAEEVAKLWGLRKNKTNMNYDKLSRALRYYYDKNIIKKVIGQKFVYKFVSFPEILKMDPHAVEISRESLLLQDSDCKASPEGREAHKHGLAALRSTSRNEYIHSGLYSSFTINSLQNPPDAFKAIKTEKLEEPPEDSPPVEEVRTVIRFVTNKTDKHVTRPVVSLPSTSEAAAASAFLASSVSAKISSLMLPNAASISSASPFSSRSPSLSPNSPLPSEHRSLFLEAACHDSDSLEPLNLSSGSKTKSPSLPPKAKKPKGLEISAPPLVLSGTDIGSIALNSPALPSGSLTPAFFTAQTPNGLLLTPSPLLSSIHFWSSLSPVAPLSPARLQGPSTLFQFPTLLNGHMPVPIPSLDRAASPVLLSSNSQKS
# How it was run: as §1
# FEV = target: T7, FEV (Homo sapiens, UniProt Q99581 1-238); settings: protein: recombinant; tags: N-terminal GST; dsDNA, one strand shown
# T7 sequence: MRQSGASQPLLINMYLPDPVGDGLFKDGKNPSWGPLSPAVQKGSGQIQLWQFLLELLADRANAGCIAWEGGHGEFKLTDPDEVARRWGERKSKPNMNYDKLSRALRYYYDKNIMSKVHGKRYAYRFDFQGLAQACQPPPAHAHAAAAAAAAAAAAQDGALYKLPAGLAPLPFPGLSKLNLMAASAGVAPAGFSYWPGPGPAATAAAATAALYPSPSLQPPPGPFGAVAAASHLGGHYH
# How it was run: as §1
# ETV5 = ETV5 (Homo sapiens, UniProt P41161 1-510); settings: protein: recombinant; tags: N-terminal GST; dsDNA, one strand shown
# How it was run: as §1
# HSF1 = HSF1 (Homo sapiens, UniProt Q00613 1-529); settings: protein: recombinant; tags: N-terminal GST; chain copies: 3; dsDNA, one strand shown
# How it was run: as §1
# SPIC = target: T8, SPIC (Homo sapiens, UniProt Q8N5J4 1-248); settings: protein: recombinant; tags: N-terminal GST; dsDNA, one strand shown
# T8 sequence: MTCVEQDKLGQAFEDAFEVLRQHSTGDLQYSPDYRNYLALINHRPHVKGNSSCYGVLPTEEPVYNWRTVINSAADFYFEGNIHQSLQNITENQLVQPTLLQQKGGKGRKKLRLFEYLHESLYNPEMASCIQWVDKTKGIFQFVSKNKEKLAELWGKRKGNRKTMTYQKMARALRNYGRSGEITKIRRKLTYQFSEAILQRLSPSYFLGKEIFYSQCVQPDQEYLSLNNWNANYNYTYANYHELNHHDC
# How it was run: as §1
# ELF4 = ELF4 (Homo sapiens, UniProt Q99607 1-663); settings: protein: recombinant; tags: N-terminal GST; dsDNA, one strand shown
# How it was run: as §1
# ELK4 = target: T9, ELK4 (Homo sapiens, UniProt P28324-2 1-405); settings: protein: recombinant; tags: N-terminal GST; dsDNA, one strand shown
# T9 sequence: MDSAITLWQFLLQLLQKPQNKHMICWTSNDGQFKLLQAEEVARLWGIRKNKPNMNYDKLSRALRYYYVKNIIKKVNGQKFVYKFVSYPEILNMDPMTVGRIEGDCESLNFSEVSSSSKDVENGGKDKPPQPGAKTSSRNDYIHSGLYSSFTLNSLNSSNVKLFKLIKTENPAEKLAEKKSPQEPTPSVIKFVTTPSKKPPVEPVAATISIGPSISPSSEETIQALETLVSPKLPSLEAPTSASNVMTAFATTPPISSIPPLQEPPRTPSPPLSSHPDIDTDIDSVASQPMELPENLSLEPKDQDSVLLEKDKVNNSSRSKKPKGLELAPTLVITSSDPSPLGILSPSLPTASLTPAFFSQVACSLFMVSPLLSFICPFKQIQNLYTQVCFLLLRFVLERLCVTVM
# How it was run: as §1
# ETV2 = target: T10, ETV2 (Homo sapiens, UniProt O00321 1-342); settings: protein: recombinant; tags: N-terminal GST; dsDNA, one strand shown
# T10 sequence: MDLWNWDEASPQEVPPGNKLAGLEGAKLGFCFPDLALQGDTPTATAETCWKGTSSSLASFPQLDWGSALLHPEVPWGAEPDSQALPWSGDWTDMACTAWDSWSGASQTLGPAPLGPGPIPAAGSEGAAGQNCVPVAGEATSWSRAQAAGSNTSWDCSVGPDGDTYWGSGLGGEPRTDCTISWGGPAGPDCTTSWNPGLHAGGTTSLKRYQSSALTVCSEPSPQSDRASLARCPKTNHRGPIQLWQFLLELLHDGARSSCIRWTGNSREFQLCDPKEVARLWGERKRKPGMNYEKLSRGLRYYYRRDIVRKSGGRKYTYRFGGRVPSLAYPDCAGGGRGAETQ
# How it was run: as §1
# ELF3 = target: T11, ELF3 (Homo sapiens, UniProt P78545 1-371); settings: protein: recombinant; tags: N-terminal GST; dsDNA, one strand shown
# T11 sequence: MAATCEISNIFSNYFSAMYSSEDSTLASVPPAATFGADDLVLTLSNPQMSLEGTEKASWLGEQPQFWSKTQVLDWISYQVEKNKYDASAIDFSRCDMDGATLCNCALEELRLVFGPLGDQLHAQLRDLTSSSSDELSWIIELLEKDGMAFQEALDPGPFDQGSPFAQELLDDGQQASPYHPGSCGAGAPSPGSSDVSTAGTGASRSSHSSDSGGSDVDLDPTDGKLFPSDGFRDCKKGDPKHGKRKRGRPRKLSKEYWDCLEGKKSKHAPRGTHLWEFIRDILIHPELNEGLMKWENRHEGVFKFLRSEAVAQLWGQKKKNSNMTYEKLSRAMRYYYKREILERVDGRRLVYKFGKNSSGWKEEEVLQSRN
# How it was run: as §1
# CRX = CRX (Homo sapiens, UniProt O43186 1-299); settings: protein: recombinant; tags: N-terminal GST; dsDNA, one strand shown
# How it was run: as §1
# ETV1 = ETV1 (Homo sapiens, UniProt P50549 1-477); settings: protein: recombinant; tags: N-terminal GST; dsDNA, one strand shown
# How it was run: as §1
# ETV1, sequence (P50549 whole entry): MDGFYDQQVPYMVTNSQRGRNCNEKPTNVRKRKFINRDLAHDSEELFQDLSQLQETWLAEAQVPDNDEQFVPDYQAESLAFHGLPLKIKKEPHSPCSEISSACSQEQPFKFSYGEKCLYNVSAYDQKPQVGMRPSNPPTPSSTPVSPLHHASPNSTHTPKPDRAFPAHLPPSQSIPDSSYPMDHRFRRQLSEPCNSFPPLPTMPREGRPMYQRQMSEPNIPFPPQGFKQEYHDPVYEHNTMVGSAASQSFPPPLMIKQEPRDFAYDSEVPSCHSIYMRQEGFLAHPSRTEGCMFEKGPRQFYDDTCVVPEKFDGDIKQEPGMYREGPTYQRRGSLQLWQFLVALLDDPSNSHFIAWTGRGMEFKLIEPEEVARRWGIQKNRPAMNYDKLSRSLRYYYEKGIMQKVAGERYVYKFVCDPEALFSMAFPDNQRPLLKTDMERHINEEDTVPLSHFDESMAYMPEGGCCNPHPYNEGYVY
# SPIB, sequence (Q01892 whole entry): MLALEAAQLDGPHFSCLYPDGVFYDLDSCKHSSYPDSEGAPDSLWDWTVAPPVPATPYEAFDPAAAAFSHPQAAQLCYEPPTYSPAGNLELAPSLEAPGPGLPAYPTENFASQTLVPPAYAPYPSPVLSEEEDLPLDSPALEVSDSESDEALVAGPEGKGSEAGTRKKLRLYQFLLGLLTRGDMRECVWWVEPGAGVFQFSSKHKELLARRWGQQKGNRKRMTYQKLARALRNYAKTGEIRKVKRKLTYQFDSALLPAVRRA
# ETV5, sequence (P41161 whole entry): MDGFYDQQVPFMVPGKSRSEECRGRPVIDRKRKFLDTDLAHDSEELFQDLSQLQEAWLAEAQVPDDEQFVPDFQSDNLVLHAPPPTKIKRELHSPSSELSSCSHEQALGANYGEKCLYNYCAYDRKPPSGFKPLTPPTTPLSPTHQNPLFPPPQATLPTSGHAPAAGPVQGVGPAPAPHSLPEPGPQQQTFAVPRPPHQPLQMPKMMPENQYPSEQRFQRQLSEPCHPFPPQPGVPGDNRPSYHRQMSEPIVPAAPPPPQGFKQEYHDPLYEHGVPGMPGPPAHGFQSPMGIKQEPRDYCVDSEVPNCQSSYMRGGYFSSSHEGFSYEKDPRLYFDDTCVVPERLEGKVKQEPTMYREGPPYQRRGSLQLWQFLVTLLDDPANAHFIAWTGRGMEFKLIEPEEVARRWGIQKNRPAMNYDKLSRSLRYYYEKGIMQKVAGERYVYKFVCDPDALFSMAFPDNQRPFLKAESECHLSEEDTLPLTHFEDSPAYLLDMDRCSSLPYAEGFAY
# HSF1, sequence (Q00613 whole entry): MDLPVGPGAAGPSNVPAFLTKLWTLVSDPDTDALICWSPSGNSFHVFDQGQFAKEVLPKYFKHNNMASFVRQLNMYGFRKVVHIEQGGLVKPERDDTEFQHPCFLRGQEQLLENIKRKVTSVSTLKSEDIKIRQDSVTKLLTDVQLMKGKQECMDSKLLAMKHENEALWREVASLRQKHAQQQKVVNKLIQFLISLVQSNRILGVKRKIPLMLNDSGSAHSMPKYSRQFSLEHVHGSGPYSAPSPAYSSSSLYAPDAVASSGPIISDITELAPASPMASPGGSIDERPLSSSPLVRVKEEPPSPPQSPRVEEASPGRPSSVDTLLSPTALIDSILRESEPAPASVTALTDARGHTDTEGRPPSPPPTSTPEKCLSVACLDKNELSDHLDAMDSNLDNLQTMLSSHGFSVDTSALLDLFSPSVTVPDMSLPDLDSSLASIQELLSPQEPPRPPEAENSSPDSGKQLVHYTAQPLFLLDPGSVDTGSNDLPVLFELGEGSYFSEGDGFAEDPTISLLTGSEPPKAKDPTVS
# ELF4, sequence (Q99607 whole entry): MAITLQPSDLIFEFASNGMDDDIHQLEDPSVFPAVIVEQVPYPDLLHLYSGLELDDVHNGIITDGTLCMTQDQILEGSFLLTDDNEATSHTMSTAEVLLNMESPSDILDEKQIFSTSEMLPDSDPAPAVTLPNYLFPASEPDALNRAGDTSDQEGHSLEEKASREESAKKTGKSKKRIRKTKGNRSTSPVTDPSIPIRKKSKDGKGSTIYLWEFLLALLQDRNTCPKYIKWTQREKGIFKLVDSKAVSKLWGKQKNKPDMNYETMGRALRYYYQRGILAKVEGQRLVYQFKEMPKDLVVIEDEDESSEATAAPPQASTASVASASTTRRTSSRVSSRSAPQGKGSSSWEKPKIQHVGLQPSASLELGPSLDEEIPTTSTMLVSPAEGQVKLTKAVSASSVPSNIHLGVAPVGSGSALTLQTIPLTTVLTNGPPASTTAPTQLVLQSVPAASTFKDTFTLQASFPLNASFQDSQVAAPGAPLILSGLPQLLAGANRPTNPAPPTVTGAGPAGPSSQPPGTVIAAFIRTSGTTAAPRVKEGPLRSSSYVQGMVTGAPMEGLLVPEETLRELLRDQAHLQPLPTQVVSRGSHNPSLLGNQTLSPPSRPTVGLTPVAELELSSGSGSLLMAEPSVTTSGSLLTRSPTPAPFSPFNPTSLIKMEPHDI
# ELF1, sequence (P32519 whole entry): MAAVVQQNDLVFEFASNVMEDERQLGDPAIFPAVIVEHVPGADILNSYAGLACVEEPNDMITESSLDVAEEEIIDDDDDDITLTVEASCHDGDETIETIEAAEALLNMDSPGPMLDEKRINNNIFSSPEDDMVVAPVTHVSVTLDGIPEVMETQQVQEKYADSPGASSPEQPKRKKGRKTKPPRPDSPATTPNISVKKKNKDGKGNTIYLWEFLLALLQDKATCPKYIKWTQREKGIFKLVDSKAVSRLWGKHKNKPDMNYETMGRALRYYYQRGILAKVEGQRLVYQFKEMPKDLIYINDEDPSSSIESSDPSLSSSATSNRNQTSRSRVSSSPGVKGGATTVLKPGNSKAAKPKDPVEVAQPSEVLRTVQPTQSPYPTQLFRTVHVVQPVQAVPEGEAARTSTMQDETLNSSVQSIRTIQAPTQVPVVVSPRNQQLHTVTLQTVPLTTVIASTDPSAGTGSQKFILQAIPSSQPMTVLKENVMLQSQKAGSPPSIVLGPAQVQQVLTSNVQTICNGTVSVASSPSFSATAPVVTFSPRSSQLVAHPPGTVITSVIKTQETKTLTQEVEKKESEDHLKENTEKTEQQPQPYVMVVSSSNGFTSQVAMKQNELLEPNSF
# CRX, sequence (O43186 whole entry): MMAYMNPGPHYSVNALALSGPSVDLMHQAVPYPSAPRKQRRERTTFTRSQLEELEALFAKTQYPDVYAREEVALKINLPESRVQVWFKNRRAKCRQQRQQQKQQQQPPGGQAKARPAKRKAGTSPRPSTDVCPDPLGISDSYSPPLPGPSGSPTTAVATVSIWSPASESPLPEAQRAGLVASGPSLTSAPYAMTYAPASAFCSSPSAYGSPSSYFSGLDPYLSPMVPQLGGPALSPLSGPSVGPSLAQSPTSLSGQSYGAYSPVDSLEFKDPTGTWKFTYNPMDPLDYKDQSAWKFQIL
sequence,measurement,setting,value
TACTCT,binding signal,FLI1,"1.37 fold enrichment (6-mer frequency, TF over GST control)"
same,binding signal,ELK1,"1.5 fold enrichment (6-mer frequency, TF over GST control)"
same,binding signal,GABPA,"1.52 fold enrichment (6-mer frequency, TF over GST control)"
same,binding signal,ERG,"1.34 fold enrichment (6-mer frequency, TF over GST control)"
same,binding signal,ELF1,"1.42 fold enrichment (6-mer frequency, TF over GST control)"
same,binding signal,EHF,"1.45 fold enrichment (6-mer frequency, TF over GST control)"
same,binding signal,SPI1,"1.44 fold enrichment (6-mer frequency, TF over GST control)"
same,binding signal,SPIB,"1.33 fold enrichment (6-mer frequency, TF over GST control)"
same,binding signal,ELK3,"1.56 fold enrichment (6-mer frequency, TF over GST control)"
same,binding signal,FEV,"1.33 fold enrichment (6-mer frequency, TF over GST control)"
same,binding signal,ETV5,"1.45 fold enrichment (6-mer frequency, TF over GST control)"
same,binding signal,HSF1,"1.37 fold enrichment (6-mer frequency, TF over GST control)"
same,binding signal,SPIC,"1.28 fold enrichment (6-mer frequency, TF over GST control)"
same,binding signal,ELF4,"1.42 fold enrichment (6-mer frequency, TF over GST control)"
same,binding signal,ELK4,"1.44 fold enrichment (6-mer frequency, TF over GST control)"
same,binding signal,ETV2,"1.43 fold enrichment (6-mer frequency, TF over GST control)"
same,binding signal,ELF3,"1.49 fold enrichment (6-mer frequency, TF over GST control)"
same,binding signal,CRX,"1.6 fold enrichment (6-mer frequency, TF over GST control)"
same,binding signal,ETV1,"1.47 fold enrichment (6-mer frequency, TF over GST control)"
